Measured values published in ChEMBL document CHEMBL3988442, “University of Dundee, Small-Polar-MMV Screening Library” (2021).

Each molecule was assayed against T1, Aspartate--tRNA(Asp/Asn) ligase (Mycobacterium tuberculosis (strain ATCC 25618 / H37Rv)) (UniProt P9WFW3) (assay: Assay for Asp RNA synthetase-1 from Mycobacterium tuberculosis). Conditions: 30 µM.
T1 sequence (whole entry): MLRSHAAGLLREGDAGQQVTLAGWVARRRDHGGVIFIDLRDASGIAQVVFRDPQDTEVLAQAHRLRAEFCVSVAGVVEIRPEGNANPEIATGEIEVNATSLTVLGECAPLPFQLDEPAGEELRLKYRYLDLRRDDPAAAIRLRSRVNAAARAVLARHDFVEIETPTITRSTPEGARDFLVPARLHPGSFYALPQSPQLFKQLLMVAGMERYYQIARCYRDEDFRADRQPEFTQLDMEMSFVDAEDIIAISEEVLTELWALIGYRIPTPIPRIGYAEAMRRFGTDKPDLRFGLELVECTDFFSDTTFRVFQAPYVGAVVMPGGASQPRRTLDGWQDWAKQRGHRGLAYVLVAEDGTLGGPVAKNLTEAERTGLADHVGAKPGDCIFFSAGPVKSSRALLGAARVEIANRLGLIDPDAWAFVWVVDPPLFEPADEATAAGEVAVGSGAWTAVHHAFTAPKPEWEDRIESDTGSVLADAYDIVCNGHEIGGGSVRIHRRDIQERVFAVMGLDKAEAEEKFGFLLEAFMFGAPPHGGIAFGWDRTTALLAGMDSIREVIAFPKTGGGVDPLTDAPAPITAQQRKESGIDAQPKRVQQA
Assay type: functional
Design: scale not given: direction of the effect not stated beside the values
`CCCn1c(C)c(CC(=O)N(C)CCOC)c2c1CC(C)(C)CC2=O` was tested, and the Percent Effect was 1.4%.
Work on `CC(C)(C)C(=O)N1C[C@H](c2ccsc2)[C@H]2CN(Cc3cccs3)CC[C@H]21` yielded a Percent Effect of -0.28%.
For `c1ccc(C[C@H]2[C@H](N3CCOCC3)CCN2Cc2cccnc2)cc1`, the Percent Effect was 2.33%.
Work on `COCC1CN(Cc2ccncc2)Cc2nnn(CC3CC3)c21` (stereo not given) yielded a Percent Effect of 0.981%.
`CCc1n[nH]c(C2CN(C(=O)c3ccsc3)CCO2)n1` (stereo not given) was tested, and the Percent Effect was -7.75%.
With `CCC(=O)N(C)CC(=O)Nc1ccc(Br)cn1` the Percent Effect was -3.04%.
In the case of `Cc1ncc2c(n1)CCN(C(=O)Cc1c(C)noc1C)C2`, the Percent Effect is reported as -2.87%.
Molecule `COc1cccc(COCC(=O)N2CCC(CC(N)=O)CC2)c1` has a Percent Effect of -3.72%.
For `COCCN(C)C(=O)Nc1ccc2c(ccn2CCOC)c1`, the Percent Effect was -1.14%.
Molecule `O=C(Cc1cccnc1)N1CCC2(CC1)CCN(C1CCOCC1)C2` has a Percent Effect of 1.28%.
`CC(C)(C)c1n[nH]c(C2CN(C(=O)CCC3CC3)CCO2)n1` (stereo not given) gave a Percent Effect of -3.75%.
`Cc1cnn(CC(C)NCc2nc(-c3cccnc3)no2)c1` (stereo not given) showed a Percent Effect of 1%.
`Cc1noc([C@H]2COC[C@H]3CN(C(=O)Cc4ccc(F)cc4)C[C@H]32)n1` gave a Percent Effect of -3.45%.
Molecule `Cc1nc(CCN(C)C(=O)C2COc3ccccc3C2)no1` (stereo not given) has a Percent Effect of 0.743%.
Molecule `COCC(=O)N1CCC2(CC1)CCN(Cc1ccccn1)C2=O` has a Percent Effect of 3.22%.
`CCn1cc(S(=O)(=O)N(C)Cc2c(Br)cnn2CC)c(C)n1` was tested, and the Percent Effect was 3.54%.
In the case of `O=C(C1CC=CC1)N1CCC2(CC1)CN(Cc1ccccn1)CCO2`, the Percent Effect is reported as -0.381%.
`CCC(OC)C(=O)N1CCc2nc(NC)nc(C(=O)N3CCCC3)c2C1` (stereo not given) was tested, and the Percent Effect was 1.34%.
`CCOC(CC)C(=O)NCc1ccnc(Oc2ccc(F)cc2)c1` (stereo not given) was tested, and the Percent Effect was 0.301%.
In the case of `Cc1nn(C)c(N2CCOCC2)c1CNC(c1cccs1)C(C)C` (stereo not given), the Percent Effect is reported as 1.8%.
Molecule `CCn1nc(C)c2ncnc(NCC(=O)N3CCOCC3)c21` has a Percent Effect of -3.08%.
`CC(=O)N1CCC(C(=O)NCCN2CCCCC2)CC1` was tested, and the Percent Effect was -0.501%.
For `Cc1cc(NC(=O)c2nc(N3CCCC3)ncc2Cl)nc(C(C)C)n1`, the Percent Effect was 2.49%.
`CC(C)c1nnc2n1CCN(C(=O)CN1CCc3sccc3C1)C2` was tested, and the Percent Effect was -0.1%.
In the case of `Cc1ccccc1-c1cc(C(=O)NCCN2CCCS2(=O)=O)[nH]n1`, the Percent Effect is reported as -2.39%.
`c1ccc(Cn2cc(CNC3CCc4ncnn4C3)cn2)cc1` (stereo not given) gave a Percent Effect of -2.87%.
`CCNc1cc2c(nn1)CCN(C(=O)c1ccc(CNC(C)=O)o1)C2` showed a Percent Effect of 5.42%.
`O=C(c1ccc(C2CCCO2)s1)N1CCS(=O)(=O)CC1` (stereo not given) was tested, and the Percent Effect was 3.74%.
Molecule `c1ccc(-c2nc(CN3CCCC(Cn4cncn4)C3)no2)cc1` (stereo not given) has a Percent Effect of -9.3%.
`CN(C)S(=O)(=O)N1CCC(Oc2ccc(C#N)cc2)CC1` gave a Percent Effect of 0.641%.
`Cc1cnn(CC2CCCN2C(=O)c2cn(-c3ccccc3)nc2C)c1` (stereo not given) was tested, and the Percent Effect was 4.47%.
Molecule `CC(C)(C)OC(=O)N1CCCC[C@H]1C(=O)NCc1nccs1` has a Percent Effect of -1.06%.
For `Cc1nc2ccccc2c(=O)n1CCC(=O)N1CCSCC1`, the Percent Effect was 1.9%.
`CCc1nc(C)c(C(=O)NCCN2CCC(C)CC2)s1` was tested, and the Percent Effect was -0.879%.
`CNC(=O)C1CCN(C(=O)c2ccn(-c3ccc(F)cc3)n2)CC1` gave a Percent Effect of 3.5%.
`Cc1ccc(S(=O)(=O)Nc2ccc(-n3cccc3C(=O)O)c(C)c2)s1` was tested, and the Percent Effect was 4.34%.
`CCS(=O)(=O)N1CCC(c2nnc(Cn3cccn3)n2C2CC2)CC1` gave a Percent Effect of -3.09%.
Molecule `COCCCn1ccnc1-c1cnc(OC)nc1` has a Percent Effect of 2%.
For `Cc1cc(C)c(CNC(=O)NCC2CCCN2C)c(=O)[nH]1` (stereo not given), the Percent Effect was -1.7%.
`O=C(NCc1cncc2c1CCN(Cc1cccc(F)c1)C2)C1CC1` was tested, and the Percent Effect was 1.78%.

These molecules were tested against Shiga toxin 2 (Escherichia coli O157:H7) (UniProt P09385+P09386) (assay: E. coli 0.157:H7 Shiga Toxin SOP - stx2 screening assay). Conditions: 30 µM.
Assay type: functional
Design: scale not given: direction of the effect not stated beside the values
`CCCn1c(C)c(CC(=O)N(C)CCOC)c2c1CC(C)(C)CC2=O` was tested, and the Percent Effect was -6.17%.
`CC(C)(C)C(=O)N1C[C@H](c2ccsc2)[C@H]2CN(Cc3cccs3)CC[C@H]21` was tested, and the Percent Effect was -20.2%.
Work on `c1ccc(C[C@H]2[C@H](N3CCOCC3)CCN2Cc2cccnc2)cc1` yielded a Percent Effect of -7.76%.
With `COCC1CN(Cc2ccncc2)Cc2nnn(CC3CC3)c21` (stereo not given) the Percent Effect was -28.3%.
`CCc1n[nH]c(C2CN(C(=O)c3ccsc3)CCO2)n1` (stereo not given) gave a Percent Effect of 21.9%.
With `CCC(=O)N(C)CC(=O)Nc1ccc(Br)cn1` the Percent Effect was -18.8%.
With `Cc1ncc2c(n1)CCN(C(=O)Cc1c(C)noc1C)C2` the Percent Effect was -13.9%.
In the case of `COc1cccc(COCC(=O)N2CCC(CC(N)=O)CC2)c1`, the Percent Effect is reported as 32.3%.
`COCCN(C)C(=O)Nc1ccc2c(ccn2CCOC)c1` gave a Percent Effect of -20.9%.
Work on `O=C(Cc1cccnc1)N1CCC2(CC1)CCN(C1CCOCC1)C2` yielded a Percent Effect of -40.8%.
`CC(C)(C)c1n[nH]c(C2CN(C(=O)CCC3CC3)CCO2)n1` (stereo not given) showed a Percent Effect of 11.1%.
Molecule `Cc1cnn(CC(C)NCc2nc(-c3cccnc3)no2)c1` (stereo not given) has a Percent Effect of -15.5%.
Molecule `Cc1noc([C@H]2COC[C@H]3CN(C(=O)Cc4ccc(F)cc4)C[C@H]32)n1` has a Percent Effect of 23.4%.
For `Cc1nc(CCN(C)C(=O)C2COc3ccccc3C2)no1` (stereo not given), the Percent Effect was -10.1%.
`COCC(=O)N1CCC2(CC1)CCN(Cc1ccccn1)C2=O` gave a Percent Effect of 7.27%.
Molecule `CCn1cc(S(=O)(=O)N(C)Cc2c(Br)cnn2CC)c(C)n1` has a Percent Effect of 13.9%.
With `O=C(C1CC=CC1)N1CCC2(CC1)CN(Cc1ccccn1)CCO2` the Percent Effect was 3.35%.
`CCC(OC)C(=O)N1CCc2nc(NC)nc(C(=O)N3CCCC3)c2C1` (stereo not given) gave a Percent Effect of -1.38%.
`CCOC(CC)C(=O)NCc1ccnc(Oc2ccc(F)cc2)c1` (stereo not given) was tested, and the Percent Effect was 5.28%.
`Cc1nn(C)c(N2CCOCC2)c1CNC(c1cccs1)C(C)C` (stereo not given) was tested, and the Percent Effect was 25.3%.
With `CCn1nc(C)c2ncnc(NCC(=O)N3CCOCC3)c21` the Percent Effect was -16.4%.
Molecule `CC(=O)N1CCC(C(=O)NCCN2CCCCC2)CC1` has a Percent Effect of -3.32%.
Work on `Cc1cc(NC(=O)c2nc(N3CCCC3)ncc2Cl)nc(C(C)C)n1` yielded a Percent Effect of -23.7%.
Work on `CC(C)c1nnc2n1CCN(C(=O)CN1CCc3sccc3C1)C2` yielded a Percent Effect of -16.2%.
For `Cc1ccccc1-c1cc(C(=O)NCCN2CCCS2(=O)=O)[nH]n1`, the Percent Effect was -11.4%.
With `c1ccc(Cn2cc(CNC3CCc4ncnn4C3)cn2)cc1` (stereo not given) the Percent Effect was -22.8%.
With `CCNc1cc2c(nn1)CCN(C(=O)c1ccc(CNC(C)=O)o1)C2` the Percent Effect was -44.4%.
Work on `O=C(c1ccc(C2CCCO2)s1)N1CCS(=O)(=O)CC1` (stereo not given) yielded a Percent Effect of -6.97%.
With `c1ccc(-c2nc(CN3CCCC(Cn4cncn4)C3)no2)cc1` (stereo not given) the Percent Effect was 7.88%.
`CN(C)S(=O)(=O)N1CCC(Oc2ccc(C#N)cc2)CC1` was tested, and the Percent Effect was -1.14%.
For `Cc1cnn(CC2CCCN2C(=O)c2cn(-c3ccccc3)nc2C)c1` (stereo not given), the Percent Effect was 14.6%.
`CC(C)(C)OC(=O)N1CCCC[C@H]1C(=O)NCc1nccs1` gave a Percent Effect of -16.6%.
With `Cc1nc2ccccc2c(=O)n1CCC(=O)N1CCSCC1` the Percent Effect was 7.96%.
`CCc1nc(C)c(C(=O)NCCN2CCC(C)CC2)s1` was tested, and the Percent Effect was -68.3%.
In the case of `CNC(=O)C1CCN(C(=O)c2ccn(-c3ccc(F)cc3)n2)CC1`, the Percent Effect is reported as 7.26%.
Work on `Cc1ccc(S(=O)(=O)Nc2ccc(-n3cccc3C(=O)O)c(C)c2)s1` yielded a Percent Effect of 18.8%.
`CCS(=O)(=O)N1CCC(c2nnc(Cn3cccn3)n2C2CC2)CC1` was tested, and the Percent Effect was -6.14%.
`COCCCn1ccnc1-c1cnc(OC)nc1` showed a Percent Effect of -0.356%.
`Cc1cc(C)c(CNC(=O)NCC2CCCN2C)c(=O)[nH]1` (stereo not given) was tested, and the Percent Effect was 26.6%.
In the case of `O=C(NCc1cncc2c1CCN(Cc1cccc(F)c1)C2)C1CC1`, the Percent Effect is reported as -32.2%.
